Measured values from PubChem BioAssay (NCATS).
Records with an inconclusive call do not appear. Unmarked numbers belong to inactive results. The source made the active and inactive calls. The call rests on the fitted dose curve; in most records, active means well fitted inhibition curve with a large enough effect; inconclusive means small, poorly fitted or top-dose-only effect; inactive means flat fitted curve, though single readings scatter.

These molecules were tested on astro (assay: Drug repurposing screens with cells derived from glioblastoma tumor samples (AID 1345199; further: nearly all actives have a fitted effect of over 40% in size)). Conditions: viability, ATP luminescence, 48 h; series mostly up to 45.9 µM; activity, negative = cell killing: at the top concentration.
In short: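 Primary testing used CD133+ neurospheres from four GBM patients, seven concentrations, 48 h exposure and ATP-based viability; confirmation added three slower-growing patient lines.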
On the % scale 0 is the no-effect control and ±100 the full control effect; potency means the concentration at half of the fitted maximal effect.

Point of comparison: `CCC1(CC)C(=O)NC(=O)NC1=O`, “activity, negative = cell killing” value -16.7%. Against it:
- CN1C(=O)CN=C(c2ccccc2)c2cc(Cl)ccc21 — lower, -23%
- CN1[C@@H]2CC[C@H]1CC(OC(=O)c1cc(Cl)cc(Cl)c1)C2 (some centres not stated) — lower, -22.6%
- COP(=S)(OC)Oc1ccc(S(N)(=O)=O)cc1 — higher, -15%
- Cc1cccc(Cc2cnc[nH]2)c1C — lower, -22.6%
- CCN(CC)C(C)C(=O)c1ccccc1 (configuration not stated) — higher, -4.54%
- NCc1cccnc1 — higher, -10.8%
- CC1=C2[C@H]3OC(=O)[C@@H](C)[C@@H]3CC[C@@]2(C)C=CC1=O — higher, -4.17%
- CCCC(C)C1(CC)C(=O)N=C(S)NC1=O (configuration not stated) — higher, -10.5%
- c1cc2c(c(N3CCNCC3)c1)OCCO2 — lower, -20.6%
- CC(Cc1ccccc1)NCc1ccccc1Cl (configuration not stated) — higher, -9.9%
- COc1cc(N)c(Cl)cc1C(=O)NC1CN2CCC1CC2 (configuration not stated) — lower, -18.1%
- CC(C)NCC(O)c1ccc(N)c(C#N)c1 (configuration not stated) — lower, -23.6%
- C[C@H]1CNCCc2ccc(Cl)cc21 — higher, -12.5%
- CCOC(=O)NC(C)(C)Cc1ccc(Cl)cc1 — higher, -13%
- C[N+]1(CCC(C(N)=O)(c2ccccc2)c2ccccc2)CCCCC1 — higher, 0.273%
- COc1ccc2c(C(=O)c3ccc(Cl)cc3)c(C)n(CC(=O)O)c2c1 — lower, -29.6%
- COc1ccc(C(=O)N2CCCC2=O)cc1 — higher, -7.43%
- C[C@]12CC[C@H]3[C@@H](CC=C4C[C@@H](O)CC[C@@]43C)[C@@H]1CC[C@@H]2O — lower, -27.7%

Point of comparison: `OC(c1ccccc1)(c1ccccc1)C1CCNCC1`, “activity, negative = cell killing” value -15.9% [at 21.2 µM]. Against it:
- Clc1ccc(C(OCCN2CCCCC2)c2ccccc2)cc1 (configuration not stated) — lower, -25.6% [at 21.2 µM]
- CCOC(=O)c1cncn1C(C)c1ccccc1 (configuration not stated) — higher, -11.7% [at 21.2 µM]
- C[C@@H]1CN(C2CCC(C#N)(c3ccc(F)cc3)CC2)CC[C@]1(C(=O)O)c1ccccc1 (some centres not stated) — higher, -11.6% [at 21.2 µM]

For `Cc1nnc2n1-c1sc(CCc3ccc(CC(C)C)cc3)cc1C(c1ccccc1Cl)=NC2C` (configuration not stated), the Potency was 35.5 µM (active).
With `CCC1(c2cnc[nH]2)Cc2ccccc2C1` the Potency was “inactive”.
In the case of `c1ccc2nc(N3CCNCC3)ccc2c1`, the Potency is reported as 12.6 µM (active).

Point of comparison: `C[C@H](CN1CCOCC1)C(C(=O)N1CCCC1)(c1ccccc1)c1ccccc1`, “activity, negative = cell killing” value -20% [at 108 µM]. Against it:
- CCc1cc(OC)c(C[C@H](C)N)cc1OC — higher, -5.4% [at 108 µM]
- CCC(=O)OC1(c2ccccc2)CCN(C)CC1 — higher, -14.4% [at 108 µM]
- COc1cc(C[C@@H](C)N)c(OC)cc1C — lower, -20.4% [at 108 µM]
- CNC(C)Cc1ccc2c(c1)OCO2 (configuration not stated) — higher, -15.8% [at 108 µM]

Point of comparison: `CC(C)=CCN1CC[C@@]2(C)c3cc(O)ccc3C[C@@H]1[C@@H]2C`, “activity, negative = cell killing” value -17.8% [at 91.6 µM]. Against it:
- NC1(c2ccccc2)CCCCC1 — higher, -13.4% [at 91.6 µM]
- CN(C)CCc1c[nH]c2ccc(O)cc12 — lower, -25.4% [at 91.6 µM]
- CC[C@H]1C[C@@H]2C[C@H]3c4[nH]c5ccc(OC)cc5c4CCN(C2)[C@@H]13 — lower, -23.6% [at 91.6 µM]
- CN(C)CCc1c[nH]c2cccc(O)c12 — lower, -18% [at 91.6 µM]
- CC(CC(C#N)(c1ccccc1)c1ccccc1)N(C)C (configuration not stated) — higher, -16% [at 91.6 µM]
